Assay [1] can be described thus: qHTS assay to identify small molecule antagonists of the constitutive androstane receptor (CAR) signaling pathway - cell viability counter screen (AID 1224837). Also: nearly all actives have a fitted effect of over 45% in size. An outline of the steps:
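Counter screen run in HepG2-CYP2B6-hCAR cells: 4 hr settle, compound titration (15 concentrations) with 50 nM CITCO, 23 hr at 37 C/5% CO2, CellTiter-Fluor fluorescence.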

A short description of assay [2]: qHTS assay to identify small molecule antagonists of the estrogen related receptor signaling pathway with the pleiotropic PPARgamma coactivator (PGC) from Tox21 10K library - cell viability counter screen (AID 1224840; active = well fitted cell-killing curve with a large enough effect in the repeat runs, not every such curve was filed as active; also: nearly all actives have a fitted effect of over 40% in size). In outline:
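Following seeding of 2,000 PGC/ERR cells/well and 6 hours' incubation, test compounds were delivered in DMSO. The plates then sat 17.5 hours at 37 C before a fluorogenic live-cell protease reagent (CellTiter-Fluor) was read after 30 min.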
(In qHTS, concentration-response curves come from the screen itself.)

Assay [3] in a line: qHTS assay to identify small molecule antagonists of the estrogen related receptor signaling pathway with the pleiotropic PPARgamma coactivator (PGC) from Tox21 10K library (AID 1224841; call rule not given here; also: actives are mostly falling curves and most rising ones were filed inactive; nearly all actives have a fitted effect of over 50% in size). In outline: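 qHTS antagonist format: PGC/ERR cells, 2k/well, compound in DMSO by pin transfer after 6 h attachment, 18 h treatment at 37 C, One-Glo luminescence read at 30 min.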
Assay [4] in a line: qHTS assay to identify small molecule agonists of the estrogen related receptor signaling pathway with the pleiotropic PPARgamma coactivator (PGC) from Tox21 10K library (AID 1224842). Also: nearly all actives have a fitted effect of over 15% in size. In outline:
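PGC/ERR reporter cell line, 2,000 cells per well, incubated 6 h at 37 C before 23 nL compound in DMSO was added. After 18 h at 37 C, One-Glo luminescence read following 30 min at room temperature.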

The nature of assay [5]: qHTS assay to identify small molecule agonists of the hypoxia (HIF-1) signaling pathway - cell viability counter screen (AID 1224844; calls by dose curve; also: nearly all actives have a fitted effect of over 50% in size). In outline: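 Cells (HRE-bla ME-180, 2,000 per well) sat 5 hrs at 37C, got compound for 17 hrs, were read for CCF4-AM FRET, and were finally lysed with CellTiter-Glo for a 30 min room-temperature luminescence read.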
The nature of assay [6]: qHTS assay to identify small molecule agonists of H2AX (AID 1224845; active = well fitted activation curve with a large enough effect in the signal ratio in the repeat runs, not every such curve was filed as active; the % refers to the signal ratio). In outline: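 Wild-type CHO-K1 cells, plated overnight, exposed 3hr at 37C to 15 concentrations (0.76% DMSO final). Lysed, then HTRF anti-pH2AX (S139) cryptate and anti-H2AX-d2 antibodies, 24 hr room temperature; 665/620 nm emission read.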
Assay [7] in a line: qHTS assay to identify small molecule agonists of the hypoxia (HIF-1) signaling pathway (AID 1224846; active = well fitted activation curve with a large enough effect in the signal ratio in the repeat runs, not every such curve was filed as active; the % refers to the signal ratio). An outline of the steps: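 A low-serum medium (0.5% dialyzed FBS) holding 2,000 HRE-bla ME-180 cells per well is preincubated for 5 hrs, dosed with compounds by pintool, and kept a further 17 hrs at 37C, 5% CO2 before CCF4-AM FRET detection of beta-lactamase.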
Assay [8] can be described thus: qHTS assay to identify small molecule agonists of H2AX - cell viability counter screen (AID 1224847; calls by dose curve; also: top concentration of the series differs between compounds; nearly all actives have a fitted effect of over 30% in size). In outline: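 Wild-type CHO-K1 cells (10% FBS medium) were plated overnight at 37C, exposed to compounds at 15 concentrations for 3 hr at 37C (0.76% DMSO final), and viability was read as CellTiter-Glo luminescence after 30 min at room temperature.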
Assay [9] in a line: qHTS assay to identify small molecule antagonists of the estrogen related receptor (ERR) signaling pathway from Tox21 library (AID 1224848). Also: nearly all actives have a fitted effect of over 50% in size. An outline of the steps:
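Luminescent reporter read-out (ONE-Glo) from NTP's ERR cell line after 18 h treatment at 37 C with DMSO-dissolved Tox21 compounds; cells pre-plated 6 h beforehand at 2,000 per well.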

The nature of assay [10]: qHTS assay to identify small molecule agonists of the estrogen related receptor (ERR) signaling pathway from Tox21 library (AID 1224849; calls by dose curve; also: nearly all actives have a fitted effect of over 15% in size). Conditions: ERR reporter cell line, ONE-Glo luciferase, 18 h. An outline of the steps: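 Screening used an NTP-provided ERR luciferase cell line. Compounds in DMSO were added 6 h after seeding and left 18 h at 37 C before a 30 min ONE-Glo step and luminescence reading.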

A short description of assay [11]: qHTS RealTime-Glo MT Cell Viability Assay in HepG2 cells - 24 hour (AID 1224867). Also: nearly all actives have a fitted effect of over 50% in size. In outline:
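Cells + NanoLuc/prosubstrate dispensed (600 cells/well) → 5 h at 37 C/5% CO2 → compounds in DMSO transferred → 40 h incubation at 37 C, luminescence read at 0, 8, 16, 24, 32, 40 h.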

Assay [12] in a line: qHTS RealTime-Glo MT Cell Viability Assay in HEK293 cells - 32 hour (AID 1224868). An outline of the steps: (§1)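 Tox21 10K qHTS, HEK293, 600 cells/well, RealTime-Glo reagent co-dispensed with cells; 5 h preincubation, compound by pintool, 37 C, luminescence at 0–40 h.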
Assay [13] is described as follows: A CellTox Green Cytotoxicity Assay to monitor cytotoxicity in HEK293 cells - 0 hour (AID 1224869). Also: nearly all actives have a fitted effect of over 50% in size. Also: potency is read from the fitted curve at half-maximal effect. In outline:
(§2)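 Fluorescence intensity, read at 0, 8, 16, 24, 32 and 40 h of compound treatment, reflected dye binding to DNA of dead HEK293 cells; compounds (23 nL, DMSO) were added 5 h after plating cells with reagent.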

The nature of assay [14]: qHTS RealTime-Glo MT Cell Viability Assay in HepG2 cells - 40 hour (AID 1224870). Also: nearly all actives have a fitted effect of over 50% in size. An outline of the steps:
(§3)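 HepG2 cells (600/well) mixed with RealTime-Glo MT reagent, settled 5 h at 37 C/5% CO2 before compound addition. Nonlytic NanoLuc luminescence from viable-cell prosubstrate reduction read repeatedly during 40 h treatment at 37 C.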

Assay [15] is described as follows: A CellTox Green Cytotoxicity Assay to monitor cytotoxicity in HEK293 cells - 40 hour (AID 1224871). Also: nearly all actives have a fitted effect of over 45% in size. Also: potency is read from the fitted curve at half-maximal effect. An outline of the steps:
as §2

Assay [16] is described as follows: qHTS RealTime-Glo MT Cell Viability Assay in HEK293 cells - 16 hour (AID 1224872). An outline of the steps: as §1
Assay [17] is described as follows: qHTS RealTime-Glo MT Cell Viability Assay in HepG2 cells - 8 hour (AID 1224873). Also: nearly all actives have a fitted effect of over 55% in size. An outline of the steps: as §3
Assay [18] concerns the target Thyrotropin receptor (Homo sapiens) (UniProt P16473). Put plainly: qHTS assay to identify small molecule agonists of the thyroid stimulating hormone receptor (TSHR) signaling pathway (AID 1224843; calls by dose curve; also: nearly all actives have a fitted effect of over 45% in size). In outline: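 Steps: seed 800 TSHR-HEK293 cells per well; add test compound and hold 30 min at ambient temperature; dispense cAMP-d2 then anti-cAMP cryptate; incubate 1 h at ambient; measure fluorescence intensity.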

In assay [19] the target is Nuclear receptor subfamily 1 group I member 3 (Homo sapiens) (UniProt Q14994). Put plainly: qHTS assay to identify small molecule antagonists of the constitutive androstane receptor (CAR) signaling pathway (AID 1224838). Also: nearly all actives have a fitted effect of over 40% in size. In outline:
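Cell line: HepG2 double-stable for hCAR and CYP2B6-2.2kb reporter. Agonist: CITCO, 50 nM final. Compounds: 15 concentrations, 24 h, 37 C. Detection: ONE-Glo luminescence.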

Assay [20] shares this target. Put plainly: qHTS assay to identify small molecule agonists of the constitutive androstane receptor (CAR) signaling pathway (AID 1224839).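 Also: HepG2 cells stably carrying human CAR and a CYP2B6 luciferase reporter; nearly all actives have a fitted effect of over 15% in size.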 In outline:
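HepG2 cells stably expressing hCAR and a CYP2B6-2.2kb luciferase reporter were treated with compounds at 15 concentrations plus 0.75 uM PK11195 (final) for 24 h at 37 C; luminescence was read after ONE-Glo addition.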

Where “and” joins values, the source holds several entries; their conditions need not be identical. Equal values may be shown once. Results filed as inconclusive are left out. Where a structure was tested more than once in an assay, its records may differ in their call. Calls of active or inactive are those of the source. Unless noted, calls follow the shape of the dose curve; as a rule, active = well fitted curve in the direction sought with a large enough effect in the repeat runs; inconclusive = weak or mixed curves; inactive = no such curve, though single readings can be large; an effect the other way counts as inactive or inconclusive.
% is scaled to controls: 0 for no effect and ±100 for the full control effect.

Sequence of Nuclear receptor subfamily 1 group I member 3 (Homo sapiens) (Q14994 whole entry, looked up): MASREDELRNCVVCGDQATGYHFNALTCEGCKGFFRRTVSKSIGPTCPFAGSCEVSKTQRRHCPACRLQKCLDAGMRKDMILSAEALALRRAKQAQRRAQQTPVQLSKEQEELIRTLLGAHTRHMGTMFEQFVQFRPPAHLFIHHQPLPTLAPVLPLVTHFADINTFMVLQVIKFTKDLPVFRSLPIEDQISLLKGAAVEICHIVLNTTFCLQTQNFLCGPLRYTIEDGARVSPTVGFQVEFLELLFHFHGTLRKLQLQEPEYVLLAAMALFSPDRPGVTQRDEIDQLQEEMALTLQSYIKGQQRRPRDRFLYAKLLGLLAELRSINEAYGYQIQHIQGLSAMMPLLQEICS
Sequence of Thyrotropin receptor (Homo sapiens) (P16473 whole entry, looked up): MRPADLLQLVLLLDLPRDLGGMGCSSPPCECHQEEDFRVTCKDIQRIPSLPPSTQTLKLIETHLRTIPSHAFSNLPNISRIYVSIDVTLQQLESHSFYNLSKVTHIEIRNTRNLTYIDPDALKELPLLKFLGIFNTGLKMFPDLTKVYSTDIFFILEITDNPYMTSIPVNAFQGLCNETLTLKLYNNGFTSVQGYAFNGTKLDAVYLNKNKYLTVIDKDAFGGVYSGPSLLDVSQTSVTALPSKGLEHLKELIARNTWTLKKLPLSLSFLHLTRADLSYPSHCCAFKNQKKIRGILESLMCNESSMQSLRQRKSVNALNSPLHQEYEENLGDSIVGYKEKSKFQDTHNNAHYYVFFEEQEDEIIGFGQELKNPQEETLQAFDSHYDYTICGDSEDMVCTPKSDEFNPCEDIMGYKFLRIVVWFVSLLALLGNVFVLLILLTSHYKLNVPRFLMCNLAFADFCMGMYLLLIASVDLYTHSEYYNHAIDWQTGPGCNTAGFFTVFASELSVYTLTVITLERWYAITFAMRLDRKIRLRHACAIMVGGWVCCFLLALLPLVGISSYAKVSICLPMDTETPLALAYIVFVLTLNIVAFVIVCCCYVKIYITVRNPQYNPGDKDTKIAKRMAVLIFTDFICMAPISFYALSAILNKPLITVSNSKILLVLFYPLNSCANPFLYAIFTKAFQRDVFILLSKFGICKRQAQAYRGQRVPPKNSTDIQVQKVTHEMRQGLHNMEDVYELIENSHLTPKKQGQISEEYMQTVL

With `CC1OC(C)OC(C)O1` (stereo not drawn), the Potency result in [1], in [2], in assay [3], in assay [5], in [6] and in [8] was “inactive” throughout. Also, the Potency result in assay [9], in assay [12], in [13] and in assay [15] was “inactive” throughout. In addition, the call in assay [4], in assay [7], in [11], in assay [14], in [16] and in assay [17] was inactive. For the same compound, the activity change, positive = activation in assay [10] (at 42.5 µM (top of the series)) was 4.56% (inactive); in assay [10] (at 92.4 µM (top of the series)) it was 4.37% (inactive).

Regarding `C#CCN(C)[C@H](C)Cc1ccccc1`, the Potency entry in [1], in assay [2], in assay [18], in assay [5], in assay [6] and in assay [8] was “inactive” throughout. Moreover, the Potency entry in [12], in [13] and in assay [15] was “inactive” in each case. Moreover, the result in [11], in assay [16] and in assay [17] was inactive.

With `CCCCCCCCCCCC#N`, the Potency entry in assay [1], in assay [19], in assay [20], in assay [2], in assay [18] and in assay [5] was “inactive” each time. Further, the Potency result in assay [6], in assay [8] and in assay [12] was “inactive” in each case. For the same compound, the outcome in [11], in assay [16] and in [17] was inactive. The Potency entry in [13] is “inactive and 45.2 µM (active)”; in assay [15], “inactive and 40.3 µM (active)”.

As for `CC(C)C1(C)N=C(c2nc3ccccc3cc2C(=O)O)NC1=O` (stereo not drawn), the Potency result in [19], in assay [20], in assay [2], in assay [3], in assay [18] and in assay [5] was “inactive” each time. Moreover, the Potency entry in [6], in [8], in assay [9], in assay [12], in assay [13] and in [15] was “inactive” in each case. Also, the outcome in assay [4], in assay [7], in assay [11], in assay [14], in [16] and in assay [17] was inactive. The activity change, positive = activation in assay [10] (at 92.4 µM (top of the series)) is 3.26% (inactive) and 5.33% (inactive).

For the compound `c1cc2c3c(cccc3c1)CC2`, the Potency result in assay [1], in assay [19], in [20], in assay [2], in assay [18] and in assay [5] was “inactive” throughout. Besides, the Potency result in [6], in assay [8], in [12] and in assay [13] was “inactive” each time. The call in [11], in [16] and in assay [17] was inactive. The Potency entry in assay [15] is “inactive and 43.6 µM (active)”.

Regarding `CC(C)N1C(=O)c2ccccc2NS1(=O)=O`, the Potency entry in assay [1], in assay [2], in assay [3], in assay [18], in [5] and in [6] was “inactive” throughout. The Potency result in [8], in assay [9], in [12], in [13] and in assay [15] was “inactive” in each case. The result in assay [4], in assay [7], in assay [11], in assay [16] and in assay [17] was inactive. The activity change, positive = activation in [10] (at 92.4 µM (top of the series)) is -10.6% (inactive) and -6.56% (inactive).

As for `OC(O)C(Cl)(Cl)Cl`, the Potency entry in assay [1], in assay [2], in [3], in assay [18], in [5] and in assay [6] was “inactive” in each case. The Potency result in assay [8], in assay [9], in [12], in assay [13] and in assay [15] was “inactive” in each case. Moreover, the result in [4], in assay [7], in [11], in assay [14], in assay [16] and in assay [17] was inactive. The results for the activity change, positive = activation in assay [10] (at 42.5 µM (top of the series)) and in assay [10] (at 92.4 µM (top of the series)) were 0.553% (inactive) and -4.47% (inactive), respectively.

(Values after PubChem BioAssay (Tox21).)
